Structures are written as SMILES. The whole screen tested about 3,700 compounds, of which fewer than 10 were called active. These entries were drawn from the full list. Unmarked numbers belong to inactive results. No rule for the calls is given here.

The test can be described thus: NMR binding screen, influenza A RNA promoter, Kd (AID 1637). The note with it: NMR binding to influenza A RNA promoter.
In the case of `O=c1[nH]cc(NCc2ccccc2)c(=O)[nH]1`, the Kd was above 4 mM. The result for `CC1=NN(c2ccc(C)cc2)C(=O)C1` reads above 4 mM. The result for `Nc1oncc1-c1ccccn1` reads above 4 mM; that for `O=C(Nc1nccs1)c1ccc(=O)[nH]n1`, above 4 mM; that for `CCOC(=O)C1CCNCC1`, above 4 mM.

On to `c1cc2n(c1)CCNC2c1ccncc1` (stereo not given), for which the Kd was above 4 mM. The result for `Cc1ccccc1NC(=O)C1CC(=O)N=C(N)S1` (stereo not given) reads above 4 mM; that for `O=C1CSC(=Nc2ccccc2[N+](=O)[O-])N1`, above 4 mM; that for `COc1ccc(-c2c(OC)c3c(OC)c4c(cc3oc2=O)OC(C)(C)C=C4)cc1`, above 4 mM. As to `COC(=O)Nc1nnc(-c2ccncc2)s1`, the Kd is above 4 mM. The value for `OCCCc1nc2ccc(C(F)(F)F)cc2[nH]1` was above 4 mM; that for `O=C(NCc1ccccc1Br)c1ccco1` was above 4 mM; that for `CN(c1ccccc1C(=O)N1CCCC1)S(C)(=O)=O` was above 4 mM. The value for `CSc1ccc(C(=S)N2CCN(C)CC2)cc1` was above 4 mM; that for `COc1cccc(N2CCNCC2)c1` was above 4 mM. The result for `CS(=O)(=O)N1CCN(C(=O)Cc2cccs2)CC1` reads above 4 mM; that for `NC(=O)c1ccc(NC(=O)C2CC2)cc1`, above 4 mM; that for `O=C(O)C1NCCc2ccccc21` (stereo not given), above 4 mM.

For the compound `Nc1cc(=O)[nH]c(=S)n1-c1ccc(F)cc1`, the Kd is above 4 mM. For the compound `CCc1ccccc1NC(=O)c1cnccn1`, the Kd was above 4 mM. The value for `NC(=O)C1CCN(S(=O)(=O)c2ccccc2)CC1` was above 4 mM. The result for `NCc1ccc(-c2ccccn2)s1` reads above 4 mM; that for `Cc1ccc(-c2nn3c(C)nnc3s2)cc1N`, above 4 mM. Take `COCCOc1nc2ccccc2nc1C`: the Kd was above 4 mM.

Consider `Cc1cc(OC(=O)c2ccco2)c([N+](=O)[O-])c(=O)[nH]1`, for which the Kd is above 4 mM. The result for `CC1SC(=NC(=O)c2ccncc2)NC1=O` (stereo not given) reads above 4 mM; that for `Cc1c(N=Cc2ccco2)c(=O)n(-c2ccccc2)n1C`, above 4 mM; that for `NC(=S)NC(=O)CN1C(=O)c2ccccc2C1=O`, above 4 mM. As to `CCN1CCn2c1nc(N1CCOCC1)nc2=O`, the Kd was above 4 mM. The result for `Cc1ccc(SCc2cc(=O)n3[nH]cnc3n2)cc1` reads above 4 mM; that for `Cc1nc2ccccc2c(=O)[nH]1`, above 4 mM; that for `CCOC(=O)c1ccc2c(c1)nnn2C`, above 4 mM. On to `CC(C)(C)CC(=O)NNC(=O)c1cnccn1`, for which the Kd is above 4 mM.

Regarding `CC1=C/C(=C\c2c(O)[nH]c(=O)[nH]c2=O)C(C)=N1`, the Kd is above 4 mM.

For the compound `CC(=O)N1CCN(S(=O)(=O)c2ccccc2)CC1`, the Kd was above 4 mM.

As to `COC[C@]12CN(C=O)C3[C@@H]4[C@H](OC)C1[C@]3(C1CC3(O)C(OC)C(O)C4(OC(C)=O)C1C3OC(=O)c1ccccc1)[C@@H](OC)C[C@H]2O` (stereo not given in full), the Kd was above 4 mM. Consider `Cc1ccc(CN2C3=NC(=O)CN3c3ccccc32)cc1`, for which the Kd was above 4 mM.

Regarding `CCCCN1C(=O)C2CC/C(=N/O)CC2C1=O` (stereo not given), the Kd was above 4 mM. In the case of `CCN=Cc1c(O)n(-c2ccccc2C)c(=O)[nH]c1=O`, the Kd was above 4 mM. The result for `CC(=O)c1c(O)c(C)c(O)c2c1OC1=CC(=O)C(C(C)=O)C(=O)C12C` (stereo not given) reads above 4 mM; that for `C=C(C)[C@@H]1CC[C@]2(CO)CC[C@]3(C)[C@H](CCC4[C@@]5(C)CC[C@H](O)C(C)(C)C5CC[C@]43C)C12` (stereo not given in full), above 4 mM; that for `CC(=O)Nc1cccc(NC(=O)c2cccnc2)c1`, above 4 mM.

Regarding `CN1C(=O)C2CC=C(Cl)CC2C1=O` (stereo not given), the Kd was above 4 mM. For `O=C1NC(=O)/C(=C\c2ccncc2)S1`, the Kd was above 4 mM. Turning to `COc1ccc(-c2c(O)c3c(OC)c4c(cc3oc2=O)OC(C)(C)CC4)cc1`, the Kd is above 4 mM.

Turning to `CC(C)(C)NC(=O)CN1C(=O)c2ccccc2S1(=O)=O`, the Kd is above 4 mM. As for `Fc1ccc(-c2n[nH]c(=S)n2CC2CCCO2)cc1` (stereo not given), the Kd was above 4 mM. The result for `Nc1cccc(NC(=O)c2cccs2)c1` reads above 4 mM. In the case of `Cc1ccn(S(=O)(=O)c2ccc(F)cc2)n1`, the Kd is above 4 mM.

On to `CC(=O)Nc1cc(C(N)=O)cc(C(N)=O)c1`, for which the Kd is above 4 mM. The value for `S=C(c1ccc(N2CCOCC2)cc1)N1CCOCC1` was above 4 mM; that for `CN1CCN(CC(=O)N2CCc3ccccc32)CC1` was above 4 mM.

Turning to `O=C1c2cccnc2C(=O)N1Cc1ccc2c(c1)OCO2`, the Kd is above 4 mM. The value for `O=c1c2ccccc2oc2ccc(O)cc12` was above 4 mM; that for `Cc1cccc(N2C(=O)CCC2=O)n1` was above 4 mM. The result for `O=C(Nc1cccnc1)N1CCOCC1` reads above 4 mM; that for `Cc1ccc(SCc2nc(-c3ccncc3)no2)cc1`, above 4 mM; that for `Nc1cc(=O)[nH]c(SCC(=O)Nc2nccs2)n1`, above 4 mM. The result for `COc1ccc(/C=C2\SC(N)=NC2=O)cc1` reads above 4 mM; that for `O=C(c1ccncc1)c1ccc(Br)cc1`, above 4 mM.

On to `CC1(C)Cc2nc(N3CCOCC3)c(C#N)cc2CO1`, for which the Kd is above 4 mM. The value for `COc1ccc(S(=O)(=O)N2CCOCC2)cc1C(C)C` was above 4 mM; that for `Cc1nn(C)c(Cl)c1C(O)c1c(C)nn(C)c1Cl` was above 4 mM. The value for `CC(=O)Nc1ccc(S(=O)(=O)N(C)C)cc1` was above 4 mM; that for `Nc1ccc(-n2cccc2)cc1` was above 4 mM; that for `NS(=O)(=O)c1ccccc1Cl` was above 4 mM. `CNC(=O)CC1Sc2ccccc2NC1=O` (stereo not given): the Kd was above 4 mM. Consider `NCc1csc(-c2ccccc2)n1`, for which the Kd was above 4 mM. The value for `Cc1ccccc1C(=O)Nn1cnnc1` was above 4 mM; that for `CC1=NNC(=O)C1CCc1ccncc1` (stereo not given) was above 4 mM; that for `NC(=O)CC(=O)NC12CC3CC(CC(C3)C1)C2` was above 4 mM.

Consider `CCOC(=O)c1c(C)[nH]c2ccc(O)cc12`, for which the Kd is above 4 mM. The result for `O=C(CSc1ncn[nH]1)c1ccccc1` reads above 4 mM. The value for `O=C(c1ccccc1)c1ccc(N2CCNCC2)cc1` was above 4 mM; that for `O=C1C2CC=CCC2C(=O)N1c1ccccc1O` (stereo not given) was above 4 mM. The value for `O=C1NC(=S)S/C1=C/c1ccncc1` was above 4 mM; that for `COc1cc2nc(N3CCNCC3)nc(N)c2cc1OC` was 0.078 mM (active); that for `CN(C)c1nc(N2CCOCC2)c2cnn(C)c2n1` was above 4 mM. Consider `O=C(Cc1ccc(F)cc1)Nc1ncccn1`, for which the Kd was above 4 mM.

For `NC(=O)CSc1ccc(Br)cc1`, the Kd was above 4 mM. Regarding `Nc1cc(=O)[nH]c(=O)n1Cc1ccco1`, the Kd is above 4 mM.

With `C[C@@H]1OC(O[C@H]2[C@H](OC(=O)[C@]34CCC(C)(C)CC3C3=CCC5[C@@]6(C)CC[C@H](OC7O[C@@H](C)[C@H](O[C@@H]8OC[C@@H](O)[C@H](O)[C@H]8O)[C@@H](O)[C@H]7O)C(C)(C)C6CC[C@@]5(C)[C@]3(C)CC4O)OC[C@H](O)[C@H]2O)[C@H](O)[C@H](O)[C@H]1O[C@@H]1O[C@H](CO)[C@@H](O)[C@H](O)[C@H]1O` (stereo not given in full), the Kd was above 4 mM. The result for `CS/C(N)=C\C(C)=O` reads above 4 mM. The value for `Cc1ccc(/C=C2/C(=O)N=C(N)N2C)s1` was above 4 mM; that for `CCN1CCC(NC2CCC(O)CC2)CC1` (stereo not given) was above 4 mM.
